The nature of assay [1]: Human pregnane X receptor (PXR) small molecule agonists, qHTS cell viability counter screen (AID 1346977). Note: nearly all actives have a fitted effect of over 50% in size. The procedure, abridged:
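Measures live-cell protease fluorescence (CellTiter-Fluor) in PXR-Luc HepG2 cells treated 24hr with compounds at 37C. Cells had 5hr to attach before pin transfer of DMSO solutions.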

Assay [2] is described as follows: Caspase-3/7 induction in HepG2 cells by small molecules, qHTS assay (AID 1346978). Note: nearly all actives have a fitted effect of over 15% in size. The procedure, abridged: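 Wild-type HepG2 cells, 2,000/well, settled 5 hr at 37 C and 5% CO2, then compound-treated for 17 hr; caspase-3/7 activity read by luminescent Caspase-Glo 3/7 after 30 min at room temperature.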
Assay [3] in a line: Caspase-3/7 induction in CHO-K1 cells by small molecules, qHTS assay (AID 1346980). Note: nearly all actives have a fitted effect of over 15% in size. The method in brief:
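Wild-type CHO-K1 cells exposed to compounds for 17hr at 37 C, 5% CO2. Caspase-3/7 activity then measured by Caspase-Glo 3/7 luminescence after 30min at room temperature.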

Assay [4] in a line: Caspase-3/7 induction in HepG2 cells by small molecules, qHTS cell viability counter screen (AID 1346981). Note: series mostly up to about 92 µM; nearly all actives have a fitted effect of over 30% in size. The procedure, abridged: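 Wild-type HepG2 cells, 2,000/well, settled 5 hr at 37 C, 5% CO2 before compound addition. Viability read by CellTiter-Fluor fluorescence, reagent added after 16 hr compound exposure, then 1 hr at 37C, in the same wells as the caspase read.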
The target in assay [5] is Voltage-gated inwardly rectifying potassium channel KCNH2 (Homo sapiens) (UniProt Q12809). As to the kind of experiment: Human Ether-a-go-go-Related Gene (hERG) channel small molecule antagonists: fluorescence cell-based qHTS assay (AID 1671200).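 Note: hERG-expressing U2OS cells given a thallium stimulus after FluxOR II dye loading; series mostly up to about 77 µM; nearly all actives have a fitted effect of over 50% in size.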 The procedure, abridged:
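Quantitative HTS in hERG-U2OS cells: thallium entry through the channel reports activity, read as continuous 480/540 nm fluorescence over 2 min after stimulus addition.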

Assay [6] addresses Acetylcholinesterase (Homo sapiens) (UniProt P22303). As to the kind of experiment: Acetylcholinesterase (AChE) small molecule antagonists: colormetric cell-based qHTS assay (AID 1347395; calls by dose curve; note: nearly all actives have a fitted effect of over 30% in size). The method in brief: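 Endogenous AChE of human neuroblastoma SH-SY5Y cells was measured with an Ellman-type DTNB/acetylthiocholine mix. Compound pretreatment lasted 30 min at 37 C; substrate reaction ran 90 min at 37 C.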

Assay [7] has the same target. As to the kind of experiment: Acetylcholinesterase (AChE) small molecule antagonists: enzyme-based qHTS assay (AID 1347397; calls by dose curve; note: nearly all actives have a fitted effect of over 55% in size). Conditions: Potency: AChE enzyme activity inhibition; outcome: AChE enzyme activity inhibition. The procedure, abridged:
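Recombinant human AChE (50 mU/mL) preincubated with compound 30 min at room temperature; acetylthiocholine plus DTNB then added, and thiocholine formation read colorimetrically after 10 min at room temperature. DMSO served as vehicle control.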

Assay [8] shares this target. As to the kind of experiment: Acetylcholinesterase (AChE) small molecule antagonists: fluorescence cell-based qHTS assay (AID 1347398; calls by dose curve; note: nearly all actives have a fitted effect of over 50% in size). Conditions: Potency: AChE activity; outcome: AChE activity. The procedure, abridged: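 SH-SY5Y cells (2000/well), attached overnight, incubated with compound 30 min at 37 C. Acetylthiocholine plus Thiolite Green then added for 40 min at room temperature. Thiocholine fluorescence (Ex/Em 490/520 nm) reports cellular AChE activity.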

The target is the same in assay [9]. Put plainly: Acetylcholinesterase (AChE) small molecule antagonists: enzyme-based qHTS assay with human liver microsomes (AID 1347399; calls by dose curve; note: nearly all actives have a fitted effect of over 60% in size). Conditions: Potency: qHTS inhibition; outcome: qHTS inhibition. The procedure, abridged:
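Recombinant human AChE (50 mU/mL in the enzyme mix) and human liver microsomes (0.25 mg/mL final) were preincubated with compound and NADPH (0.25 mg/mL final) for 30 min at 37 C. Acetylthiocholine/DTNB was then added; thiocholine was read colorimetrically after 10 min at room temperature.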

Assay [10] concerns the target Cytochrome P450 2D6 (Homo sapiens) (UniProt P10635). Put plainly: Cytochrome P450 Family 2 Subfamily D Member 6 (CYP2D6) small molecule antagonists: luciferase reporter qHTS assay (AID 1671196). Note: nearly all actives have a fitted effect of over 50% in size. Note: potency is the fitted concentration of half-maximal effect. The method in brief: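 Cell-free P450-Glo system: CYP2D6 with proluciferin substrate was pre-incubated with compound for 10 min, then reacted with NADPH regeneration for 1 h at room temperature. Luciferin product was detected after 20 min, and data were reported as relative luminescence units.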

The target in assay [11] is Cytochrome P450 2C9 (Homo sapiens) (UniProt P11712). Put plainly: Cytochrome P450 Family 2 Subfamily C Member 9 (CYP2C9) small molecule antagonists: luciferase reporter qHTS assay (AID 1671198). Note: nearly all actives have a fitted effect of over 50% in size. Note: potency is the fitted concentration of half-maximal effect. The procedure, abridged: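 P450-Glo proluciferin substrate with CYP2C9 enzyme; 10 min RT preincubation, then NADPH regeneration 1 h at 37C; luciferin detection reagent 20 min RT, luminescence in relative luminescence units.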

For assay [12], the target named is Cytochrome P450 3A4 (Homo sapiens) (UniProt P08684). As to the kind of experiment: Cytochrome P450 Family 3 Subfamily A Member 4 (CYP3A4) small molecule antagonists: luciferase reporter qHTS assay (AID 1671201). The procedure, abridged:
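Inhibition of CYP3A4 is measured as loss of light: the enzyme converts a proluciferin substrate to luciferin, detected luminescently. Reaction ran 1 h at room temperature with NADPH regeneration after a 10 min compound preincubation.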

In assay [13] the target is Nuclear receptor subfamily 1 group I member 2 (Homo sapiens) (UniProt O75469). Put plainly: Human pregnane X receptor (PXR) small molecule agonists, qHTS assay (AID 1346982). Note: nearly all actives have a fitted effect of over 35% in size. Note: potency is the fitted concentration of half-maximal effect. The method in brief:
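PXR-Luc HepG2 reporter cells (CYP3A4-driven luciferase) in 5% charcoal-stripped FBS medium, plated 5 h before compound addition, then treated 24 h at 37C. Luciferase read by ONE-Glo luminescence after 30 min at room temperature.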

Assay [14] deals with Cytochrome P450 2C19 (Homo sapiens) (UniProt P33261). Put plainly: Cytochrome P450 Family 2 Subfamily C Member 19 (CYP2C19) small molecule antagonists: luciferase reporter qHTS assay (AID 1671197). Note: nearly all actives have a fitted effect of over 65% in size. Note: potency is the fitted concentration of half-maximal effect. The method in brief: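 Quantitative high-throughput screen of the Tox21 library using CYP2C19 with proluciferin substrate. Reaction: NADPH regeneration, 37C, 1 h, after 10 min compound preincubation at room temperature. Readout: luminescence.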

For assay [15], the target named is Cytochrome P450 1A2 (Homo sapiens) (UniProt P05177). Put plainly: Cytochrome P450 Family 1 Subfamily A Member 2 (CYP1A2) small molecule antagonists: luciferase reporter qHTS assay (AID 1671199). Note: nearly all actives have a fitted effect of over 50% in size. Note: potency is the fitted concentration of half-maximal effect. The procedure, abridged: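 P450-Glo CYP1A2 enzyme–proluciferin substrate mix with compound 10 min at room temperature, then NADPH regeneration 1 h at room temperature. Luciferin detection reagent added, luminescence read after 20 min; furafylline positive control.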

Assay [16] has as its target Nuclear receptor subfamily 1 group I member 2 (Rattus norvegicus) (UniProt Q9R1A7). As to the kind of experiment: Rat pregnane X receptor (rPXR) activation by small molecules, qHTS assay (AID 1346983). Note: nearly all actives have a fitted effect of over 20% in size. Conditions: rPXR luciferase reporter cells, One-Glo luminescence, 24 h; hits give high values. The procedure, abridged: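 Cell-based rPXR activation assay: rPXR cells, 2,000 per well, rested 5hr at 37 C, then exposed to compounds in DMSO for 24 hr at 37 C. Luciferase activity read by One-Glo luminescence after 30 min at room temperature.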

SMILES strings stand for the structures. Values joined by “and” are separate entries in the source; they are usually repeats but may differ in a detail not shown here. Equal values may be shown once. A number with no mark means an inactive call. Inconclusive results are not listed. Active and inactive are the calls of the source. Unless noted, calls come from the whole dose curve; as a rule, active = well fitted curve in the direction sought with a large enough effect in the repeat runs; inconclusive = weak or mixed curves; inactive = no such curve, though single readings can be large; an effect the other way counts as inactive or inconclusive.
% is set by controls: 0 for no effect and ±100 for the full control effect.

Voltage-gated inwardly rectifying potassium channel KCNH2 (Homo sapiens), sequence (Q12809 whole entry, looked up): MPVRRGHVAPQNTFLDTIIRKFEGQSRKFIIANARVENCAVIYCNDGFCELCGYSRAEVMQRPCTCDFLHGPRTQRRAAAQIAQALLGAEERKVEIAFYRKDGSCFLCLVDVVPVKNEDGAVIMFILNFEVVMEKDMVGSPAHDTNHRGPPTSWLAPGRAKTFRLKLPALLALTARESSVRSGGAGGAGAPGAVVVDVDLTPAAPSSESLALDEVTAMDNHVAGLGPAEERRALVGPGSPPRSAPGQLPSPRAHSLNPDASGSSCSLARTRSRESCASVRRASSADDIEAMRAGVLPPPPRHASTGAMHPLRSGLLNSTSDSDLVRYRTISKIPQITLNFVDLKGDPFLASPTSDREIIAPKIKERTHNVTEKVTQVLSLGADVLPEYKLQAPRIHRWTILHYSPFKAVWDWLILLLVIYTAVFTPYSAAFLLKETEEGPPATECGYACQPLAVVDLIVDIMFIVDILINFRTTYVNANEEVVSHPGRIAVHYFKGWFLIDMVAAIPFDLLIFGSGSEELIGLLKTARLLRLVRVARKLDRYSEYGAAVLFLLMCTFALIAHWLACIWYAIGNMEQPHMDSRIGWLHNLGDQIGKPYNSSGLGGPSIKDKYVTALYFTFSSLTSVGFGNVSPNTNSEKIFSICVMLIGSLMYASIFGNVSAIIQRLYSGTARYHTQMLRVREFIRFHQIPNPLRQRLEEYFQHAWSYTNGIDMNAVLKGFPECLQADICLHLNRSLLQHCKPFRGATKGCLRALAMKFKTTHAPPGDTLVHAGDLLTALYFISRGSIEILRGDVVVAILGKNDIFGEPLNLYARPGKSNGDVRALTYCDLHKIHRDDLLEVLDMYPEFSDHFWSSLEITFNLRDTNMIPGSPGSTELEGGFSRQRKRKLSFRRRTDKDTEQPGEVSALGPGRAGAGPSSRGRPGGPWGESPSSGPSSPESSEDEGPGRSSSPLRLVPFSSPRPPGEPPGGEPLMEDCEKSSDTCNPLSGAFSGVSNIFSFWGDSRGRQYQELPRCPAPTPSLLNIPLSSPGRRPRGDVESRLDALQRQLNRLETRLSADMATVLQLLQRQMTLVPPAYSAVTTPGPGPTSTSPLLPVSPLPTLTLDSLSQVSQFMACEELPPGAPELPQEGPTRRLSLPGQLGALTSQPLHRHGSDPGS
Cytochrome P450 1A2 (Homo sapiens), sequence (P05177 whole entry, looked up): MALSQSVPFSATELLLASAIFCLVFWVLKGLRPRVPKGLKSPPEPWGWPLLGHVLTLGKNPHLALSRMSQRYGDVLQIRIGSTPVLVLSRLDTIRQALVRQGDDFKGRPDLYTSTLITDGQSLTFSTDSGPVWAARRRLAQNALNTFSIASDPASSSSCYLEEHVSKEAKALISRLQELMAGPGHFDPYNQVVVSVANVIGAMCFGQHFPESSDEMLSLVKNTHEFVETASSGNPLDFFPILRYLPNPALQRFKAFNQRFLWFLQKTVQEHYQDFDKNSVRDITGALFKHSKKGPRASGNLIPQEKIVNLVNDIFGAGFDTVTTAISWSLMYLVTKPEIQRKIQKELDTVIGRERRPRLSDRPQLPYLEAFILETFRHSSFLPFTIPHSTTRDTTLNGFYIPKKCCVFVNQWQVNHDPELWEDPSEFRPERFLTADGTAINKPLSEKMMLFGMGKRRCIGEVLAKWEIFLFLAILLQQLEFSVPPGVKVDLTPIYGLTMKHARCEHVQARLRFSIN
Cytochrome P450 3A4 (Homo sapiens), sequence (P08684 whole entry, looked up): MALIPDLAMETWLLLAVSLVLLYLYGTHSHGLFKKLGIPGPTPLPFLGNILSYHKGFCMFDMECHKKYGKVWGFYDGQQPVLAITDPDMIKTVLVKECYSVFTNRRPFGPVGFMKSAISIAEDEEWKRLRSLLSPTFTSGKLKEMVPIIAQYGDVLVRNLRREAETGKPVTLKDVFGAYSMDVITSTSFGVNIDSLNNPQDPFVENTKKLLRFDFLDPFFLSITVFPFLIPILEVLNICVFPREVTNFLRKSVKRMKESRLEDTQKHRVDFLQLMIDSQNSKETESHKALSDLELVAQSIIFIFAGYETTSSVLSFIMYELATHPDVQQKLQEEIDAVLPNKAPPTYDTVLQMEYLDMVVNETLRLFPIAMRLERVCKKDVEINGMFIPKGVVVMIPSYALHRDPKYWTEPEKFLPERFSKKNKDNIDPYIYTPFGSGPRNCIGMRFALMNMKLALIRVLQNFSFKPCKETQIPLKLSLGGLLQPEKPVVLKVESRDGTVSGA
Cytochrome P450 2D6 (Homo sapiens), sequence (P10635 whole entry, looked up): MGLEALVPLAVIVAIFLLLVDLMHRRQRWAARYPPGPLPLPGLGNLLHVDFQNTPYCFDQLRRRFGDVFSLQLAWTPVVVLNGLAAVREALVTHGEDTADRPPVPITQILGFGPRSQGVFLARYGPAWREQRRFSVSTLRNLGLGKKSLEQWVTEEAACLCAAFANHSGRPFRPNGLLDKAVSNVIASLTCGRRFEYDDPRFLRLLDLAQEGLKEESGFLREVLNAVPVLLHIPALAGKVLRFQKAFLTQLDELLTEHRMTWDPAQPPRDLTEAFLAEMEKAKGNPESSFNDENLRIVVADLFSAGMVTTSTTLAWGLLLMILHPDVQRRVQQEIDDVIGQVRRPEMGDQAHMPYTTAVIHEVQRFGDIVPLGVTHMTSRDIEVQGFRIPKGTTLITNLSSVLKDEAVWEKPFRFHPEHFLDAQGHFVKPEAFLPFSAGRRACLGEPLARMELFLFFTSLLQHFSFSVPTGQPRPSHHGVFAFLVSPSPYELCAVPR
Cytochrome P450 2C9 (Homo sapiens), sequence (P11712 whole entry, looked up): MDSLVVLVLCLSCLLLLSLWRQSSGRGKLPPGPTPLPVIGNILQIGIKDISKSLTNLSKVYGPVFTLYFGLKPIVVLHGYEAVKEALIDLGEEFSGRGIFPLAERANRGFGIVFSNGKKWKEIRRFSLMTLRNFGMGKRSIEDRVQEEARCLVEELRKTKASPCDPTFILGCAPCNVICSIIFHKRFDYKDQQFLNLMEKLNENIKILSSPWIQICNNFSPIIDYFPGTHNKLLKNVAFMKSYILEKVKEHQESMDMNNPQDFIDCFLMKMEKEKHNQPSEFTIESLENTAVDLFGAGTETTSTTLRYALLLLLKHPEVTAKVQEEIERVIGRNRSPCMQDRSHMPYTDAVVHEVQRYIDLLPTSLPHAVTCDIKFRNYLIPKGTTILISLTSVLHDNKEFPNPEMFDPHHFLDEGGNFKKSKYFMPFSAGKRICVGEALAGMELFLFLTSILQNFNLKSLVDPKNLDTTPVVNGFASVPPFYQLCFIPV
Cytochrome P450 2C19 (Homo sapiens), sequence (P33261 whole entry, looked up): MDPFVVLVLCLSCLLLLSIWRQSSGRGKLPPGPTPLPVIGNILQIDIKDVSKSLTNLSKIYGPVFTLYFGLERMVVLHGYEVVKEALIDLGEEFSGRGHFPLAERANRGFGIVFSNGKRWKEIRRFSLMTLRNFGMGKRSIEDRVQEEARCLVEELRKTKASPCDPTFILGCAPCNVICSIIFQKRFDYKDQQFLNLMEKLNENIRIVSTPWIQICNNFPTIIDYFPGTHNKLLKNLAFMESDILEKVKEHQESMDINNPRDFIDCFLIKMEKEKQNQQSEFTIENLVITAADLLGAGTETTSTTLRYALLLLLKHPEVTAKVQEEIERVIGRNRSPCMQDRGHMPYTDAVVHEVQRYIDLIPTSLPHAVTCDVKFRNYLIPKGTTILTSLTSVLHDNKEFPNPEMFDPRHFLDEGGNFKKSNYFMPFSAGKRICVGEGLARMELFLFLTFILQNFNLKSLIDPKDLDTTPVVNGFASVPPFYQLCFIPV
Acetylcholinesterase (Homo sapiens), sequence (P22303 whole entry, looked up): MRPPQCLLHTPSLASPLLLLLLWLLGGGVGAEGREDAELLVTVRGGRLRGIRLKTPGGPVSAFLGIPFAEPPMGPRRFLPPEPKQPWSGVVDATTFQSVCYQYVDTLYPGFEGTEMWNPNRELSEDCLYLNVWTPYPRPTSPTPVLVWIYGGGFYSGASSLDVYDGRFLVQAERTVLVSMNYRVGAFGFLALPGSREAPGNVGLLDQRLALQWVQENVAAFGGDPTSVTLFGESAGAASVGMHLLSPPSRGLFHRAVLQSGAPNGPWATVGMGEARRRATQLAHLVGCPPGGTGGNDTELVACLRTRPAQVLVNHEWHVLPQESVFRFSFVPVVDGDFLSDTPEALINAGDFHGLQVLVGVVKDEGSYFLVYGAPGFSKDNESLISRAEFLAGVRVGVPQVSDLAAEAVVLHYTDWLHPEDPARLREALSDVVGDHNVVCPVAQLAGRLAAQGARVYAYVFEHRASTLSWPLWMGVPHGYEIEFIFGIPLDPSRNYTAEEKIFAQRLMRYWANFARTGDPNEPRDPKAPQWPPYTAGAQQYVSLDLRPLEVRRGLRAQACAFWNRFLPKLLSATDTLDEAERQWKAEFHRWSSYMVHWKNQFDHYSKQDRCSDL
Nuclear receptor subfamily 1 group I member 2 (Homo sapiens), sequence (O75469 whole entry, looked up): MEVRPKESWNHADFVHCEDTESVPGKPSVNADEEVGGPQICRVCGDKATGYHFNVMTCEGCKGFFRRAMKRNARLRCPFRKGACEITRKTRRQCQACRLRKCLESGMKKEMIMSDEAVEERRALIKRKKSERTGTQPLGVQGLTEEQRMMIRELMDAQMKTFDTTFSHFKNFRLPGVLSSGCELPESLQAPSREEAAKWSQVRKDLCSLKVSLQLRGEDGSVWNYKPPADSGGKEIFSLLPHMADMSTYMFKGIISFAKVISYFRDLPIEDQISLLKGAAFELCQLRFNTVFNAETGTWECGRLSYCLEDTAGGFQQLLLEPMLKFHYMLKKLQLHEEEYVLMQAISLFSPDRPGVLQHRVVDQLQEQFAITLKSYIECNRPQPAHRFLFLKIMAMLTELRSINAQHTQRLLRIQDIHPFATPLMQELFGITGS

With `c1ccc2c(c1)-c1cccc3cccc-2c13`, the Potency entry in assay [1], in assay [2], in [3], in assay [4] and in assay [5] was “inactive” throughout.

Turning to `Oc1cccc(Cl)c1`, the Potency result in assay [1], in assay [2], in assay [3], in assay [6], in [7] and in assay [8] was “inactive” each time. Further, the Potency entry in assay [9], in [10], in [11], in assay [5] and in [12] was “inactive” in each case.

`CCC1(CCC(C)C)C(=O)NC(=O)NC1=O`: the Potency result in assay [1], in assay [2], in assay [3], in [4], in assay [13] and in assay [7] was “inactive” each time. In addition, the Potency entry in assay [8], in assay [9] and in assay [5] was “inactive” each time.

With `CCCN(CCC)c1c([N+](=O)[O-])cc(C(C)C)cc1[N+](=O)[O-]`, the Potency entry in assay [1], in assay [2], in assay [3], in assay [4], in assay [7] and in assay [8] was “inactive” each time. Moreover, the Potency entry in assay [9] and in assay [5] was “inactive” in each case. For the same compound, the Potency in assay [13] is 23.8 µM (active); in assay [14], 8.75 µM (active) and 5.03 µM (active); in assay [11], 27.7 µM (active) and 31.7 µM (active); in [15], 27.7 µM (active) and 35.6 µM (active).

With `C#C[C@]1(O)CC[C@H]2[C@@H]3CCC4=CC(=O)CCC4=C3C=C[C@@]21CC`, the Potency result in assay [1], in assay [2], in assay [3], in [4], in assay [7] and in assay [9] was “inactive” in each case. Also, the Potency entry in assay [15] and in assay [5] was “inactive” in each case. Besides, the max activation in assay [16] was -15.2%. Moreover, the Potency in assay [10] was 5.49 µM (active); in assay [14] it was 2.45 µM (active); in assay [11] it was 776 nM (active).

`O=C(O)C(F)(F)C(F)(F)C(F)(F)C(F)(F)C(F)(F)F`: the Potency entry in assay [1], in assay [2], in assay [3], in [13], in assay [7] and in assay [8] was “inactive” throughout. Also, the Potency entry in [9], in [10], in assay [15], in assay [5] and in assay [12] was “inactive” each time. In [11], the Potency was 15900 nM (active).

`CC(=O)NNc1ccccc1`: the Potency entry in assay [1], in assay [2], in assay [3] and in [5] was “inactive” throughout.

For `CC(Cl)C(=O)O` (stereo unspecified), the Potency entry in assay [1], in assay [2], in assay [3], in assay [13], in [6] and in [7] was “inactive” in each case. Moreover, the Potency entry in assay [8], in assay [9], in assay [14], in assay [11], in assay [15] and in assay [5] was “inactive” throughout. Also, the Potency entry in assay [12] was “inactive”.

`COc1cc(CC#N)cc(OC)c1OC`: the Potency result in assay [1], in assay [2], in [3], in [13], in [6] and in assay [7] was “inactive” each time. The Potency result in assay [8], in assay [9], in assay [14], in assay [11], in assay [5] and in assay [12] was “inactive” throughout. Besides, in [15], the Potency was 24.5 µM (active).

The values above are taken from PubChem BioAssay (Tox21).
